Data as given in PubChem BioAssay (NCATS).
Where “and” joins values, the source holds several entries; their conditions need not be identical. Equal entries are not always repeated. A number with no mark means an inactive call. Inconclusive results are not listed. A call without a number means that no potency is given here. Calls of active or inactive are those of the source. Unless noted, calls follow the shape of the dose curve; as a rule, active = well fitted curve in the direction sought with a large enough effect; inconclusive = small, poorly fitted or top-dose-only effect, or another doubt; inactive = no such curve, though single readings can be large; an effect the other way counts as inactive or inconclusive.

How the values were obtained:
JEG-3 = experiment: Primary qHTS to identify gynecologic anti-cancer compounds using libraries of approved drugs and bioactive compounds (AID 1345084); conditions: Gynecologic cancer cell panel viability, ATPlite luminescence, 48 h; series mostly up to 57.5 µM; also: nearly all actives have a fitted effect of over 55% in size
How it was run: (§1)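 In this quantitative HTS, cell killing is estimated from loss of ATP-dependent luciferase light. Cells see five compound concentrations over a 48 h exposure.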

OV90 = experiment: as above; conditions: Gynecologic cancer cell panel viability, ATPlite luminescence, 48 h; series mostly up to 57.5 µM
How it was run: as §1

SKOV3 = experiment: as above; conditions: Gynecologic cancer cell panel viability, ATPlite luminescence, 48 h; series mostly up to 57.5 µM
How it was run: as §1

Tov-21-G = experiment: as above; conditions: Gynecologic cancer cell panel viability, ATPlite luminescence, 48 h; series mostly up to 57.5 µM
How it was run: as §1

Tov112D = experiment: as above; conditions: Gynecologic cancer cell panel viability, ATPlite luminescence, 48 h; series mostly up to 57.5 µM
How it was run: as §1

[1] = Drug repurposing screens with cells derived from glioblastoma tumor samples (AID 1345199); conditions: GBM patient neurospheres viability, ATP luminescence, 48 h; also: nearly all actives have a fitted effect of over 40% in size; also: potency is read from the fitted curve at half-maximal effect
How it was run: (§2)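 Four patient lines of CD133+ GBM neurospheres were screened at several concentrations; hits were retested in those lines plus three slower-growing GBM lines, using 48-hour treatment and ATP-based viability.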

astro = experiment: as above; conditions: viability, ATP luminescence, 48 h; series mostly up to 45.9 µM
How it was run: as §2

PA-1 = experiment: Primary qHTS to identify gynecologic anti-cancer compounds using libraries of approved drugs and bioactive compounds (AID 1345084); conditions: Gynecologic cancer cell panel viability, ATPlite luminescence, 48 h; series mostly up to 57.5 µM; also: nearly all actives have a fitted effect of over 55% in size
How it was run: as §1

[2] = biological target: Nuclear receptor subfamily 1 group I member 2 (Rattus norvegicus) (UniProt Q9R1A7); experiment: qHTS assay for small molecule activators of the rat pregnane X receptor (rPXR) signaling pathway (AID 651751; call rule not given here); conditions: rPXR reporter cells, luciferase (One-Glo), 24 h
[3] = at 20 µM (top of the series), tumour line C
[4] = at 21.2 µM (top of the series), tumour line B
[5] = at 21.2 µM (top of the series), tumour line D
[6] = at 45.9 µM (top of the series), tumour line B
[7] = at 45.9 µM (top of the series), tumour line D
[8] = at 46.1 µM (top of the series), tumour line C
[9] = at 21.3 µM (top of the series), tumour line A
[10] = at 46 µM (top of the series), tumour line A

Chain of Nuclear receptor subfamily 1 group I member 2 (Rattus norvegicus) (Q9R1A7 whole entry, looked up): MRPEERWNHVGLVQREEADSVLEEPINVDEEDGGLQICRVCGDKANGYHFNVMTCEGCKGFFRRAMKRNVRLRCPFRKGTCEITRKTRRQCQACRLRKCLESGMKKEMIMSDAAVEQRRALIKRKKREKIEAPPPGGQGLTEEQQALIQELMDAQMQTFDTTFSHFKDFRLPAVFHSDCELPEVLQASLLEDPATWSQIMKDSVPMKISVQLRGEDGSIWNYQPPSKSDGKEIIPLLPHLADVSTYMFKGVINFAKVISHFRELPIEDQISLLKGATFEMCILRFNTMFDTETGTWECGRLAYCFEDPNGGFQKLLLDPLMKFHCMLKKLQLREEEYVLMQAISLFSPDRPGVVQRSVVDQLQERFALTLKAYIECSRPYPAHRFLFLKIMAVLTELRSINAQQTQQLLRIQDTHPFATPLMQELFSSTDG

| Structure (SMILES) | outcome (JEG-3) | Potency (OV90) | outcome (SKOV3) | outcome (Tov-21-G) | outcome (Tov112D) | activity, negative = cell killing [1, 3] | activity, negative = cell killing [1, 4] | activity, negative = cell killing [1, 5] | outcome (astro) | outcome (PA-1) | activity, negative = cell killing [1, 6] | activity, negative = cell killing [1, 7] | activity, negative = cell killing [1, 8] | Potency ([1]; tumour line A) | activity, negative = cell killing [1, 9] | activity, negative = cell killing [1, 10] | max response [2] |
| --- | --- | --- | --- | --- | --- | --- | --- | --- | --- | --- | --- | --- | --- | --- | --- | --- | --- |
| CCN[C@H]1CN(CCCOC)S(=O)(=O)c2sc(S(N)(=O)=O)cc21 | inactive | inactive | inactive | inactive | inactive | -0.607% | -9.2% | 8.52% | inactive | – | – | – | – | – | – | – | – |
| C[C@@H](c1ncncc1F)C(O)(Cn1cncn1)c1ccc(F)cc1F (stereo not given in full) | inactive | – | inactive | inactive | inactive | – | – | – | inactive | inactive | -6.32% | -23.3% | 6.65% | – | – | – | – |
| CCOc1ccccc1O[C@H](c1ccccc1)[C@H]1CNCCO1 | inactive | inactive | – | inactive | inactive | – | – | – | inactive | inactive | -15.3% | – | 11.5% | 12.6 µM (active) | – | – | – |
| COc1ccc(NS(=O)(=O)c2ccc(N)cc2)nn1 | inactive | – | inactive | inactive | inactive | -22.2% | -14.9% | -7.76% | inactive | inactive | – | – | – | – | -20.5% | – | – |
| NS(=O)(=O)c1cc(-c2nn[nH]n2)c(NCc2cccs2)cc1Cl | inactive | – | – | inactive | inactive | – | – | – | inactive | inactive | 0.416% | -1.64% | -29.2% | – | – | – | – |
| CCCC(O)C(CC)CO (stereo not given) | inactive | inactive | inactive | inactive | inactive | – | – | – | inactive | – | -12.1% | -1.2% | 1.39% | – | – | -19.9% | 7.37% |
| NC(=O)N[C@@H](CCC(=O)O)C(=O)O | inactive | inactive | inactive | – | – | – | – | – | inactive | – | -6.35% | -8.74% | -19.7% | – | – | -22.8% | – |
| CN1CCN(C(=O)C2CCCCC2)CC1 | inactive | inactive | – | inactive | inactive | – | – | – | inactive | inactive | -7.62% | -7.41% | -23.1% | – | – | – | – |
| Nc1ncnc(Nc2ccccc2)n1 | inactive | – | inactive | inactive | inactive | – | – | – | inactive | inactive | -14.8% | -23.1% | -21.6% | – | – | – | – |
| CN1CC(=O)NC1=N | inactive | inactive | inactive | inactive | inactive | – | – | – | inactive | – | -7.86% | -12.2% | -13.9% | – | – | -16.7% | – |
| Nc1ccc(S(=O)(=O)c2ccc(N)cc2)cc1 | inactive | inactive | – | inactive | inactive | – | – | – | inactive | – | -14.4% | 8.15% | -8.46% | – | – | -30% | -2.07% and 2.17% |
| COc1ccc2cc(CCC(C)=O)ccc2c1 | – | – | – | inactive | inactive | – | -27.9% | – | – | inactive | – | – | – | – | – | – | – |
| COc1cc(C(=O)NCCCCCC(=O)O)cc(OC)c1OC | inactive | inactive | – | inactive | inactive | – | – | – | inactive | – | -7.31% | -8.75% | -40.8% | – | – | -18.3% | – |
| C[n+]1ccccc1/C=N/O | inactive | inactive | inactive | inactive | inactive | -23.9% | -15% | -26.7% | inactive | – | – | – | – | – | -10.2% | – | – |
| O=C(O)CNC(=O)c1ccccc1I | inactive | inactive | – | inactive | inactive | – | – | – | inactive | inactive | -1.24% | 4.71% | -16.1% | – | – | -24.5% | – |
| CC1CCc2cc(F)cc3c(=O)c(C(=O)O)cn1c23 (stereo not given) | inactive | inactive | – | inactive | inactive | – | – | – | inactive | inactive | -0.458% | -19% | -25.6% | – | – | -20.5% | – |
| CCCCCCCCCCCCCCCCCCO | inactive | inactive | inactive | inactive | inactive | – | – | – | inactive | – | -13.2% | -6.74% | -1.06% | – | – | – | 0.797% |
